Values without a mark were called inactive. Inconclusive results are not listed. Where a call stands in place of a potency, no number is given. Active and inactive are the calls of the source. The call rests on the fitted dose curve; in most records, active means well fitted curve in the direction sought with a large enough effect; inconclusive means small, poorly fitted or top-dose-only effect, or another doubt; inactive means no such curve, though single readings can be large; an effect the other way counts as inactive or inconclusive.
How the values were obtained:
[1] = molecular target: Glutathione peroxidase 1 (Homo sapiens) (UniProt P07203); assay: Primary qHTS Assay for Inhibitors of Recombinant Selenoprotein Glutathione Peroxidase 1 (GPX1) (AID 1845191); further: nearly all actives have a fitted effect of over 65% in size
Sequence of Glutathione peroxidase 1 (Homo sapiens) (P07203 whole entry, looked up): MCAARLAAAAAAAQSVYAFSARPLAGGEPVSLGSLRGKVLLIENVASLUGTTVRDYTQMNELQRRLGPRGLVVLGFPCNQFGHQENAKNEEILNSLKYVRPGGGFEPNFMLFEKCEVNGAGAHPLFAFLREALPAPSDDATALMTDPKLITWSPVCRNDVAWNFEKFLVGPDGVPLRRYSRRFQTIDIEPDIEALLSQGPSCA
Method in brief: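 GPX1 10 nM, GR 100 nM, GSH 1 mM, NADPH 0.5 mM, CHP 0.5 mM (final). 30-min cpd preincubation, RT. Ex340/Em450 read t=0, t=15 min.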

[2] = molecular target: Phospholipid hydroperoxide glutathione peroxidase GPX4 (Homo sapiens) (UniProt P36969); assay: Primary qHTS Assay for Inhibitors of Recombinant Selenoprotein Glutathione Peroxidase 4 (GPX4) (AID 1845192); further: nearly all actives have a fitted effect of over 65% in size
Sequence of Phospholipid hydroperoxide glutathione peroxidase GPX4 (Homo sapiens) (P36969 whole entry, looked up): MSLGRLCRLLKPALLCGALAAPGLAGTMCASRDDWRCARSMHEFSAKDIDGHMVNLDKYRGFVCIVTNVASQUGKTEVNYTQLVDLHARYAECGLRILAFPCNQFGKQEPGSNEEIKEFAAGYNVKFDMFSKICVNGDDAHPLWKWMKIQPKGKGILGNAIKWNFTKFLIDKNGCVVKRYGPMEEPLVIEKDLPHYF
Method in brief: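 qHTS, GR-coupled: GPX4 200 nM + cpd 30 min RT → GSH 1 mM, NADPH 0.5 mM, GR 100 nM → CHP 0.5 mM start; fluor 340/450 at t0 and t15 min; no-enzyme wells as control.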

[3] = molecular target: Luciferin 4-monooxygenase (Photinus pyralis) (UniProt P08659); assay: Primary firefly luciferase (FLuc) qHTS assay for identification of artifact compounds. (AID 1845220); further: nearly all actives have a fitted effect of over 60% in size
Method in brief: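 In this counter-screen for luciferase artifacts, test compounds met substrate (10 uM each luciferin and ATP) before 10 nM enzyme started the reaction. Light output was measured 5 min later.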

[4] = Primary fluorescence-based thiol-reactive (MSTI) qHTS assay for identification of artifact compounds. (AID 1845221); further: nearly all actives have a fitted effect of over 65% in size
Method in brief: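 Thiol-reactive compounds detected by quenching of 4 uM MSTI fluorescence (525/598 nm) after 1 h room-temperature dark incubation in PBS pH 7.4, 2% DMSO. qHTS titration; percent inhibition Hill-fitted against Acetyl-MSTI/MSTI controls.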

[5] = tested on: Nanoluciferase (engineered Oplophorus gracilirostris luciferase); assay: Primary Nanoluciferase (NLuc) qHTS assay for identification of artifact compounds. (AID 1845222)
Method in brief: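 Using secreted nanoluciferase in S16 culture medium (0.22 um filtered, 1:55 dilution), compounds were preincubated 15 min at RT. Signal was generated with Nano-Glo reagent (1:100) over 5 min.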

[6] = Primary redox qHTS assay for identification of artifact compounds. (AID 1845223)
Method in brief: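 Redox-cycling detection via DTT (250 uM final) oxidation coupled to Amplex Red (25 uM)/HRP (250 mU/mL) in HBSS. 15 min preincubation plus 30 min after DTT, room temperature. Ex/Em 525/598 nm; 4-parameter Hill fit against DMSO and 10 uM DA3003.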
Potency means the concentration at half of the fitted maximal effect.

Compound	Potency [1]	Potency [2]	Potency [3]	Potency [4]	Potency [5]	Potency [6]
COCCNCc1ccc(-c2cc3nccc(Oc4ccc(NC(=O)C5(C(=O)Nc6ccc(F)cc6)CC5)cc4F)c3s2)nc1	inactive	inactive	inactive	inactive	inactive	inactive
CC(=O)NCc1cccc(OC[C@@H](O)CNCCc2ccc(NS(=O)(=O)c3ccccc3)cc2)c1	inactive	inactive	inactive	inactive	inactive	inactive
Cc1nc2c(C(F)(F)F)cccc2nc1-c1ccc(-c2cccc(S(C)(=O)=O)c2)cc1	inactive	inactive	inactive	inactive	inactive	inactive
C/C=C/C=C/C=C/C(=O)O[C@@H]1C=C2COC(=O)[C@]2(O)[C@@]2(C)CCCC(C)(C)[C@H]12	inactive	inactive	inactive	inactive	inactive	inactive
COc1cc(OC)c2c(=O)[nH]c(-c3cc(C)c(OCCO)c(C)c3)nc2c1	inactive	inactive	15.1 µM (active)	inactive	inactive	inactive
c1ccc(-c2ccc(CNc3nc(-c4ccccn4)nnc3-c3ccccc3)cc2)cc1	inactive	inactive	inactive	inactive		inactive
C#CCCCn1cc(-c2cccc3c2N[C@H](C)CC(=O)N3)cn1	inactive	inactive	inactive	inactive	inactive	inactive
Fc1ccc(-n2cc(CCCCN3CCC4(CC3)OCc3ccccc34)c3ccccc32)cc1	inactive	inactive	inactive	inactive	inactive	inactive
O[C@@](Cc1ncc(CC2(C(F)(F)F)CC2)[nH]1)(c1ccc(-n2cccn2)cc1)C(F)(F)F	inactive	inactive	inactive	inactive	inactive	inactive
C=C1CCCC2(C)CCC(C(C)(C)OC3OC(C)C(O)C(O)C3OC(=O)/C(C)=C\C)CC12 (configuration not stated)	inactive	inactive	inactive	inactive	inactive	inactive
C=C1C(=O)O[C@@H]2[C@H]1CC[C@H](C)C(CCC(=O)O)C2(C)O (some centres not stated)	inactive	inactive	inactive	inactive	inactive	inactive
C/C=C(\C)C(=O)OC1C(C)C2(O)C(C=C(CO)CC3(O)C(=O)C(C)=CC32)C2C(C)(C)C12OC(=O)C(C)C (configuration not stated)	inactive	inactive	inactive	inactive	inactive	inactive
Nc1ncnc2c1nc(Cl)n2C1OC2COP(=O)(O)OC2C1O (configuration not stated)	inactive	inactive	inactive	inactive	inactive	inactive
C=C1CC[C@@H]2[C@](C)(CO)[C@H](O)CC[C@@]2(C)[C@@H]1/C=C/C1=CCOC1=O	inactive	inactive	inactive	inactive	inactive	inactive
C[C@@]12C(=O)N(c3ccc(C(=O)Nc4cccc5cccnc45)cc3)C(=O)[C@@H]1[C@@H]1C=C[C@H]2C1	inactive	inactive	inactive	inactive	inactive	inactive
Cc1cc(-c2cnc(N)c3c(-c4ccc5scnc5c4)csc23)n(C)n1	inactive	inactive	inactive	inactive	inactive	inactive
COC(=O)C(Cc1ccc(OCCn2c(=O)sc3cc(C(=O)c4ccccc4)ccc32)cc1)C(=O)OC	inactive	inactive	inactive	inactive	inactive	inactive
C[C@H](CN(C)C)Oc1nc(Nc2cc3cccc(Cl)c3cn2)cnc1C#N	inactive	inactive	inactive	inactive	inactive	inactive
O=S(=O)(Cc1ccccc1)Nc1ccc(-c2ccc3c(cnn3-c3ccc(F)cc3)c2)c(C(F)(F)F)c1	inactive	inactive	inactive	inactive	inactive	inactive
C/C(=C/CO)CCC1C(C)CCC2C(C)(C)CCCC12C (configuration not stated)	inactive	inactive	inactive	inactive	inactive	inactive
COc1c(F)cccc1C(=O)N1C[C@@H](C)CC[C@H]1CNc1ccc(Br)cn1	inactive	inactive	inactive	inactive		inactive
Cn1ncc2cc(-c3cnc(N)c(Cl)c3N3CCC4(CCNC4=O)CC3)ccc21	inactive	inactive	inactive	inactive	inactive	inactive
O=C(CNC(=O)c1cccc(C(F)(F)F)c1)N[C@@H]1CCN(Cc2ccc(Cl)cc2)C1	inactive	inactive	inactive	inactive	inactive	inactive
Cn1nc(-c2ccc(C(F)(F)F)cc2)nc2c(=O)n(C)c(=O)nc1-2	25.5 µM (active)	22.7 µM (active)	6.01 µM (active)	2.67 µM (active)	3.01 µM (active)	0.15 µM (active)

— PubChem BioAssay (NCATS)
